The full list was thinned out, with hits kept by preference.
Dicer inh: inhibitors of human Dicer processing of pre-microRNA. Q9UPY3. z-score at 25 µM. AID 1347074. cat-ELCCA pre-miR-21 Dicer processing, chemiluminescence; hits give high values. 47,000 compounds, 6% hits; in the data active = z-score above about 3, passing the limit was not always enough;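 also: plate controls were vehicle for no effect and no enzyme for full effect; higher signal means more uncleaved substrate so more Dicer inhibition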
* hit, by the source's call.

SMILES	Dicer inh
CCC(C)OC(=O)COc1ccc2c(=O)c(Oc3cc(C)ccc3C)coc2c1 (stereo not given)	7.7
CC(C)(CC(=O)O)CC(=O)NNc1c(Cl)cncc1Cl	-1.8
Cn1c(=O)c2[nH]c(NCc3ccccc3)nc2n(C)c1=O	2.4
Cn1c(-c2ccccc2)cnc1NCc1ccc(Br)cc1	1.1
COCCOC(=O)C1=C(C)NC2=C(C(=O)CC(c3ccc(OC)cc3)C2)C1c1ccc2c(c1)OCO2 (stereo not given)	0.4
CC(=O)/C(C=Nc1ccn(C)n1)=C(\C)O	-4.9
O=C(NCc1cccs1)c1nc2ncccn2n1	-0.35
CCCN1C(=O)C2(/C(=C(/O)c3ccc(C)cc3)C(=O)C(=O)N2CCCN(C)C)c2ccccc21 (stereo not given)	0.61
CCN(Cc1c(C(=O)O)nnn1-c1nonc1N)c1ccccc1	2.6
CCCN1C(=O)C2(/C(=C(/O)c3ccc(OC)cc3)C(=O)C(=O)N2CCCOC)c2ccccc21 (stereo not given)	3.1*
COC(=O)c1ccc2ncccc2c1	-0.59
COC(=S)Nc1ccc(Cl)cc1C	-0.23
CC1CCN(C(=O)Cn2cnc3c2c(=O)n(C)c(=O)n3C)CC1	3.1*
CNC(=S)N1CCOC1c1ccc([N+](=O)[O-])s1 (stereo not given)	-1.2
FC(F)(F)c1cc(-c2ccccc2)nc2ncnn12	-0.01
O=C(Nc1ccccc1)NC1CCS(=O)(=O)C1 (stereo not given)	2.8
Cc1cc(NCc2ccc3c(c2)OCO3)ccc1Br	3.8*
CC(C)CNC1CC(=O)N(c2ccc(Cl)cc2)C1=O (stereo not given)	1.3
CC1=C(C(=O)OC2CCCC2)C(c2cccc(Br)c2)C2=C(CCCC2=O)N1 (stereo not given)	-0.51
COC(=O)c1ccc(Cl)cc1N(CCCC#N)S(=O)(=O)c1ccc(Cl)cc1	0.92
Cc1cc(C)c2c(N)c(C(=O)c3ccccc3)sc2n1	-0.42
O=C1Sc2ccc(S(=O)(=O)Nc3ccc(Br)cc3)c3cccc1c23	3.3*
COc1ccc(C2c3c(oc4cc(C)c(C)cc4c3=O)C(=O)N2c2ccccn2)cc1 (stereo not given)	-0.09
CN(C)c1ccc(C2CC(=O)C3=C(C2)Nc2ccccc2NC3c2ccccc2)cc1 (stereo not given)	4.8*
c1ccc(-c2nc3ccccc3nc2-c2ccccn2)nc1	-1.2
SMILES	Dicer inh
COc1cccc(NC(=S)N=S(C)(=O)c2ccccc2)c1 (stereo not given)	0.24
O=C1c2ccccc2-c2nnc(-c3ccc(Cl)cc3Cl)cc21	-2
Cc1nnc(SCC(=O)c2c[nH]c3ccccc23)n1-c1ccccc1	4.3*
COc1ccc(OC2C(=O)N(Cc3ccc4c(c3)OCO4)C2c2ccc3c(c2)OCO3)cc1 (stereo not given)	1.6
Cc1ccc(-c2nc3cc(NCc4ccc5c(c4)OCO5)ccc3o2)cc1	8*
Cc1ccc(NS(=O)(=O)c2cc(Cl)c(Cl)cc2Cl)c(N)c1	8.3*
Cc1cc(C)c2c(c1)-c1cc(C)nn1C(c1ccc(O)c(O)c1)N2 (stereo not given)	8.6*
O=C(c1ccc(F)cc1)C1CC1C(=O)c1ccc(F)cc1 (stereo not given)	-0.45
COc1cccc(-c2cnc(NCc3cc(Br)ccc3F)n2C)c1	53
Cc1cc(NCCO)nc2ccccc12	-0.18
COc1ccc(-c2csc(Nc3cccnc3)n2)cc1	2.8
CC(=O)Nc1ccc(C(F)(F)F)cc1Br	-0.66
CNC(C)CN1c2ccccc2Sc2ccccc21 (stereo not given)	2.6
CC1=C(C(=O)OCC2CCCO2)C(c2cccc(Oc3ccccc3)c2)C2=C(CCCC2=O)N1 (stereo not given)	1.1
N#C/C(=N\OS(=O)(=O)c1ccc(Cl)cc1)S(=O)(=O)c1cccs1	-0.56
COc1nc(-c2ccc(C)cc2)ccc1-c1noc(-c2ccccc2)n1	2.6
O=C(CCSc1nnc(NC2=NS(=O)(=O)c3ccccc32)s1)Nc1ccccc1	3.2*
CCOC(=O)c1sc(N/N=C2\CCCc3cc(OC)ccc32)nc1C	-1.4
COc1ccc(-c2nc3cc(NS(=O)(=O)c4ccccc4)ccc3o2)cc1Br	1.1
S=c1[nH]c(=S)c2cnc(N3CCOCC3)nc2[nH]1	3.4*
CC(Nc1nc2nonc2nc1NC(C)c1ccccc1)c1ccccc1 (stereo not given)	1.6
Fc1ccc(CN2CCCN(Cc3ccc(F)cc3)C2c2ccc3c(c2)CCO3)cc1	-0.74
O=C(NCC1COc2ccccc2O1)C(=O)N1CCCCC1 (stereo not given)	-0.41
O=C(c1nn2c(c1Cl)NC(c1ccc(Br)cc1)CC2C(F)(F)F)N1CCOCC1 (stereo not given)	3.7*
CCc1ccc(NC2CC(=O)N(c3ccc(C)cc3Br)C2=O)cc1 (stereo not given)	3.3*
SMILES	Dicer inh
O=C1C2C3c4ccccc4C(c4ccccc43)C2C(=O)N1CCO (stereo not given)	4.6*
Cc1c(-c2ccc(-c3ccccc3F)cc2)nc2ccc(F)cc2c1C(=O)O	0.46
Cc1n[nH]c(C)c1C(=O)CC1(O)C(=O)N(CCc2ccccc2)c2ccccc21 (stereo not given)	-0.6
O=C(CSc1nnc(C2CCNCC2)o1)c1ccc(Cl)cc1	1.6
CSc1sc(C(=O)NN=C(C)C)c2c1C(O)CCC2 (stereo not given)	0.05
Cc1nc(-c2cccnc2)nc(N2CCCN(c3ccc(C(F)(F)F)cn3)CC2)c1Cl	-1.2
CCCCOC(=O)C1=C(C)NC2=C(C(=O)CC(C)(C)C2)C1c1cccc2ccccc12 (stereo not given)	-0.42
Cc1nc(C(F)(F)F)ccc1C(=O)O/N=C(\N)c1cnccn1	-0.39
CC(C)S(=O)(=O)c1csc(NC(=O)Nc2ccccc2Cl)c1	1.7
CCOC(=O)c1sc(NC(=O)C2CCCO2)c(C(=O)OCC)c1C (stereo not given)	-0.87
Nc1nc(-c2ccc(Cl)cc2)nn1S(=O)(=O)c1ccccc1	1.8
COC(=O)c1ccccc1N1C(=O)C2C3c4ccccc4C(c4ccccc43)C2C1=O (stereo not given)	4.2*
O=C1C(=O)N(CCCN2CCOCC2)C(c2ccccc2)/C1=C(\O)c1ccc(Br)cc1 (stereo not given)	2.3
CCN(CC)CCSc1nc2ccccc2[nH]1	0.05
COCCOC(=O)c1c(C)oc2ccc(OC(=O)c3ccco3)cc12	1.3
CC(C)c1ccc(C2/C(=C(\O)c3ccc(F)cc3)C(=O)C(=O)N2CCCN2CCOCC2)cc1 (stereo not given)	1.1
Cc1nn2c3c(cnc2c1-c1ccc(F)cc1)C(=O)CC(c1ccc(Cl)cc1)C3 (stereo not given)	-1.1
CCOC(=O)NNC(=S)Nc1cccc(Cl)c1	-0.03
COc1ccc(C2c3c(oc4ccc(C)cc4c3=O)C(=O)N2Cc2ccc3c(c2)OCO3)cc1OC (stereo not given)	2.4
COc1ccc(C2C3C(=O)N(c4ccccc4)C(=O)C3ON2c2ccccc2)cc1 (stereo not given)	-0.29
COC(=O)C1=C(C)NC2=C(C(=O)CC(c3ccc(OC)c(OC)c3)C2)C1c1ccc(OC)cc1OC (stereo not given)	2.9
CCOC(=O)c1c(NCc2cc(OC)ccc2O)sc2c1CCC2	4.1*
O=C(CSc1nnc2c(n1)[nH]c1ccccc12)Nc1nc2ccccc2s1	5.4*
N#C/C(=N\Nc1cc(C(F)(F)F)cc(C(F)(F)F)c1)S(=O)(=O)c1cccs1	0.92
CCOc1ccc(CN(CCc2ccc3c(c2)OCO3)Cc2cccnc2)cc1	-0.63
O=C(O)C1CCN(C(=O)OCC2c3ccccc3-c3ccccc32)CC1	7.4
CCOC(=O)c1sc(N2C(=O)C(=O)/C(=C(/O)c3ccccc3)C2c2ccccc2)nc1C (stereo not given)	0.59
CCOC(=O)c1cc(-c2ccccc2)n(-c2ccccc2)c1C	0.87
